Test results: PubChem BioAssay AID1159580 (chemical genetic matrix, 2015)
“And” between values parts separate entries of the source, which are not always exact repeats. Equal values may be shown once. Hit rate of the full screen: of about 5,500 compounds, about 2,000 (36%) were called active. Roughly 18% stayed inconclusive and do not appear here. No stated cut-off is given here; in the data, active means normalized growth mostly below about 0.91 (no sharp cut-off); inconclusive means no clear call, values can overlap the other calls; inactive means mostly above about 0.92. The list shows a part of the results.

Test: chemical genetic growth profiling, strain panel (AID 1159580);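 further: tested at 20 µM; growth read once vehicle control cultures reached saturation at 30 °C; 1 = growth at the plate median or of vehicle wells; lower values mean less growth of the strain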
Conditions: growth OD

Measured: normalized growth

CN/C(=C\[N+](=O)[O-])NCCSCc1ccc(CN(C)C)o1
inactive: S. cerevisiae deletion strains, locus YKL009W, strain mrt4, hits give low values 1.02 | S. cerevisiae deletion strains, locus YKL068W, hits give low values 0.999 | S. cerevisiae deletion strains, locus YKL085W, strain MDH1 (second series), hits give low values 1.01 | S. cerevisiae deletion strains, locus YKL085W, strain MDH1, hits give low values 1.01 | S. cerevisiae deletion strains, locus YKL160W, strain elf1, hits give low values 0.988 | S. cerevisiae deletion strains, locus YKL190W, strain CNB1, hits give low values 1.01 | S. cerevisiae deletion strains, locus YKR001C, strain vps1, hits give low values 0.993 | S. cerevisiae deletion strains, locus YKR026C, strain gcn3, hits give low values 1 | S. cerevisiae deletion strains, locus YKR091W, strain srl3, hits give low values 0.988 | S. cerevisiae deletion strains, locus YLL001W, strain dnm1, hits give low values 0.989 | S. cerevisiae deletion strains, locus YLL026W, hits give low values 0.992 | S. cerevisiae deletion strains, locus YLL041C, strain sdh2, hits give low values 0.979 | S. cerevisiae deletion strains, locus YLR027C, strain aat2, hits give low values 0.989 | S. cerevisiae deletion strains, locus YLR039C, strain RIC1, hits give low values 1.05 | S. cerevisiae deletion strains, locus YLR058C, strain SHM2, hits give low values 1.03 | S. cerevisiae deletion strains, locus YLR102C, strain apc9, hits give low values 0.977 | S. cerevisiae deletion strains, locus YLR113W, strain HOG1, hits give low values 0.996 | S. cerevisiae deletion strains, locus YLR221C, strain rsa3, hits give low values 0.993 | S. cerevisiae deletion strains, locus YLR258W, strain gsy2, hits give low values 0.99 | S. cerevisiae deletion strains, locus YLR262C, strain YPT6 (second series), hits give low values 0.972 | S. cerevisiae deletion strains, locus YLR262C, strain YPT6, hits give low values 1.11 | S. cerevisiae deletion strains, locus YLR268W, strain sec22, hits give low values 0.997 | S. cerevisiae deletion strains, locus YLR320W, strain mms22, hits give low values 0.99 | S. cerevisiae deletion strains, locus YLR330W, strain CHS5, hits give low values 1.01 | S. cerevisiae deletion strains, locus YLR342W, strain FKS1 (second series), hits give low values 1.01 | S. cerevisiae deletion strains, locus YLR342W, strain FKS1, hits give low values 0.969 | S. cerevisiae deletion strains, locus YLR357W, strain rsc2, hits give low values 0.908 | S. cerevisiae deletion strains, locus YLR370C, strain arc18, hits give low values 0.982 | S. cerevisiae deletion strains, locus YLR371W, strain rom2, hits give low values 0.983 | S. cerevisiae deletion strains, locus YLR384C, strain iki3, hits give low values 0.989 | S. cerevisiae deletion strains, locus YLR418C, strain cdc73, hits give low values 0.994 | S. cerevisiae deletion strains, locus YML016C, strain PPZ1, hits give low values 1.02 | S. cerevisiae deletion strains, locus YML032C, strain rad52, hits give low values 0.977 | S. cerevisiae deletion strains, locus YML120C, strain ndi1, hits give low values 0.981 | S. cerevisiae deletion strains, locus YML124C, strain tub3, hits give low values 0.991 | S. cerevisiae deletion strains, locus YMR058W, strain fet3, hits give low values 0.979 | S. cerevisiae deletion strains, locus YMR078C, strain ctf18, hits give low values 0.987 | S. cerevisiae deletion strains, locus YMR125W, strain sto1, hits give low values 0.982 | S. cerevisiae deletion strains, locus YMR129W, hits give low values 0.995 | S. cerevisiae deletion strains, locus YMR205C, strain PFK2, hits give low values 0.976 | S. cerevisiae deletion strains, locus YMR223W, strain ubp8, hits give low values 0.996 | S. cerevisiae deletion strains, locus YMR231W, strain pep5, hits give low values 0.997 | S. cerevisiae deletion strains, locus YMR263W, strain SAP30, hits give low values 1.04 and 1 | S. cerevisiae deletion strains, locus YMR307W, strain GAS1, hits give low values 1.07 and 1.03 | S. cerevisiae deletion strains, locus YNL067W, strain RPL9B, hits give low values 1.04 | S. cerevisiae deletion strains, locus YNL071W, strain lat1, hits give low values 0.987 | S. cerevisiae deletion strains, locus YNL128W, strain TEP1, hits give low values 1.02 | S. cerevisiae deletion strains, locus YNL153C, strain GIM3, hits give low values 1.01 | S. cerevisiae deletion strains, locus YNL175C, strain NOP13, hits give low values 0.997 | S. cerevisiae deletion strains, locus YNL183C, strain NPR1, hits give low values 0.944 | S. cerevisiae deletion strains, locus YNL197C, strain WHI3, hits give low values 1.01 | S. cerevisiae deletion strains, locus YNL209W, strain ssb2, hits give low values 0.994 | S. cerevisiae deletion strains, locus YNL224C, strain SQS1, hits give low values 0.998 | S. cerevisiae deletion strains, locus YNL233W, strain BNI4, hits give low values 1.03 | S. cerevisiae deletion strains, locus YNL248C, strain rpa49, hits give low values 0.98 | S. cerevisiae deletion strains, locus YNL250W, strain rad50, hits give low values 0.982 | S. cerevisiae deletion strains, locus YNL271C, strain bni1, hits give low values 0.974 | S. cerevisiae deletion strains, locus YNL298W, strain CLA4, hits give low values 1 | S. cerevisiae deletion strains, locus YNL307C, strain MCK1, hits give low values 0.986 | S. cerevisiae deletion strains, locus YNL322C, strain KRE1 (second series), hits give low values 0.96 | S. cerevisiae deletion strains, locus YNL322C, strain KRE1, hits give low values 1.01 | S. cerevisiae deletion strains, locus YNR049C, strain mso1, hits give low values 0.988 | S. cerevisiae deletion strains, locus YNR052C, strain pop2, hits give low values 0.984 | S. cerevisiae deletion strains, locus YOL006C, strain TOP1, hits give low values 1.13 | S. cerevisiae deletion strains, locus YOL012C, strain htz1 1.11 | S. cerevisiae deletion strains, locus YOL147C, strain pex11, hits give low values 0.99 | S. cerevisiae deletion strains, locus YOR001W, strain rrp6, hits give low values 0.982 | S. cerevisiae deletion strains, locus YOR061W, strain CKA2, hits give low values 1.02 | S. cerevisiae deletion strains, locus YOR069W, strain VPS5, hits give low values 1.02 | S. cerevisiae deletion strains, locus YOR070C, strain gyp1, hits give low values 0.989 | S. cerevisiae deletion strains, locus YOR080W, strain dia2, hits give low values 0.99 | S. cerevisiae deletion strains, locus YOR083W, strain WHI5 (second series), hits give low values 1.02 | S. cerevisiae deletion strains, locus YOR083W, strain WHI5, hits give low values 0.982 | S. cerevisiae deletion strains, locus YOR106W, strain vam3, hits give low values 0.999 | S. cerevisiae deletion strains, locus YOR136W, strain idh2, hits give low values 0.982 | S. cerevisiae deletion strains, locus YOR144C, strain elg1, hits give low values 0.992 | S. cerevisiae deletion strains, locus YOR184W, strain ser1, hits give low values 0.994 | S. cerevisiae deletion strains, locus YOR231W, strain MKK1, hits give low values 0.99 | S. cerevisiae deletion strains, locus YOR265W, strain rbl2, hits give low values 0.974 | S. cerevisiae deletion strains, locus YOR270C, strain vph1, hits give low values 1 | S. cerevisiae deletion strains, locus YOR290C, strain snf2, hits give low values 0.996 | S. cerevisiae deletion strains, locus YOR316C, strain cot1, hits give low values 0.985 | S. cerevisiae deletion strains, locus YPL051W, strain arl3, hits give low values 1 | S. cerevisiae deletion strains, locus YPL055C, strain LGE1, hits give low values 0.991 | S. cerevisiae deletion strains, locus YPL078C, strain atp4, hits give low values 0.982 | S. cerevisiae deletion strains, locus YPL106C, strain sse1, hits give low values 0.956 | S. cerevisiae deletion strains, locus YPL240C, strain hsp82, hits give low values 0.99 | S. cerevisiae deletion strains, locus YPL241C, strain CIN2, hits give low values 1 | S. cerevisiae deletion strains, locus YPL256C, strain CLN2, hits give low values 0.968 | S. cerevisiae deletion strains, locus YPR119W, strain clb2, hits give low values 0.988 | S. cerevisiae deletion strains, locus YPR141C, strain kar3, hits give low values 0.995 | S. cerevisiae deletion strains, locus YPR163C, strain tif3, hits give low values 0.993 | S. cerevisiae deletion strains, locus YPR167C, strain met16, hits give low values 0.98 | S. cerevisiae deletion strains, strain wtn01, hits give low values 0.987 | S. cerevisiae strains, strain wild type, hits give low values 1.02
